# “And” between values parts separate entries of the source, which are not always exact repeats. Equal entries are not always repeated. The campaign covered roughly 360,000 compounds. About 2,600 (0.72%) were called active. Inconclusive results (about 5%) are left out. The entries come from a sample that favours actives as a whole. Values without a mark were called inactive. Calls follow the shape of the dose curve; as a rule, active = well fitted inhibition curve with a large enough effect; inconclusive = small, poorly fitted or top-dose-only effect; inactive = no such curve, though single readings can be large or run the other way.
# Assay: Primary qHTS for Inhibitors of ATXN expression; also: nearly all actives have a fitted effect of over 55% in size
# Conditions: HEK-293 ATXN2-luciferase reporter, luminescence, 24 h; series mostly up to 57 µM; activity change, negative = inhibition: at the top concentration
# Text: University of Utah School of Medicine, Salt Lake City, Utah
# Spinocerebellar ataxia type 2 (SCA2) is a multisystem neurodegenerative disease caused by a dominantly acting mutation leading to expansion of a polyQ domain in the ataxin-2 protein (ATXN2). SCA2 patients develop progressive ataxia and later lose function in other neuronal systems. Prominent parkinsonian signs develop in some patients. Like many neurodegenerative disorders, no symptomatic or disease-modifying treatments are known.
# The primary objective of the proposed research is to identify compounds inhibiting ATXN2 expression and to test them for efficacy in SCA2 mouse models. We have developed a cell-based assay paired with an in vivo mouse model using identical luciferase expression constructs. This approach takes advantage of an ATXN2-luciferase transgene, with the luciferase gene flanked by the upstream and downstream portions of the ATXN2 gene. Here we describe a 5-7 dose quantitative high thoroughput screen (qHTS) for compounds lowering ATXN2 expression. We screened the NIH Molecular Libraries Small Molecule Repository (MLSMR) and NCGC's mechanistically annotated (MIPE) and drug repurposing (NPC) collections of compounds for lowering expression of an ATXN2-luciferase reporter in HEK-293 cells. The assay is a multiplexed cell viability assay to ensure target reduction in the absence of cytotoxicity. Secondary qHTS assays included a CMV-luciferase reporter expressed in HEK-293 cells as well as a biochemical assay using recombinant luciferase to detect inhibitors of the reporter enzyme. Compounds that inhibit ATXN2 expression but is not cytotoxic were selected for confirmatory and secondary screens.
# PROTOCOL TABLE (as described by Inglese J, Shamu CE and Guy RK. 2007)
# SEQUENCE No. (e.g., 1, 2, 3, etc.); […] (e.g., Cells, Incubation, Reagent, etc.); VALUE; DESCRIPTION.
# 1; Cells; 4 uL; white, solid bottom, 1536-well Greiner assay plate.
# 2; Incubation; 2 hr; 37 degree C in 5% humidified CO2.
# 3; Compounds; 23 nL; Kalypsis pintool (Wako USA) equipped with a 1536-well pin head.
# 4; Incubation; 24 hr; 37 degree C in 5% humidified CO2.
# 5; Reagent; 1 uL; Gly-Phe-7-Amino-4-trifluoromethylcoumarin.
# 6; Incubation; 30 min; 37 degree C in 5% humidified CO2.
# 7; Detection; Fluorescence; ViewLux plate reader (PerkinElmer).
# 8; Reagent; 3 uL; SteadyGlo luciferase solution (Promega).
# 9; Incubation; 5 min; room temperature.
# 10; Detection; Luminescence; ViewLux plate reader (PerkinElmer).
# NOTES (numbers refer to Sequence numbers above)
# 1. S2 cells expressing ATXN2-luciferase reporter were suspended in phenol-red free DMEM and dispensed in assay plates using a Multidrop Combi dispenser (Thermo Fisher Scientific).
# 2. Assay plates were incubated. Evaporation was prevented by covering assay plates with metal lids containing holes to allow gas diffusion.
# 3. Compounds were added in a dose response manner with the final concentrations of 57, 11.4, 2.28, 0.46, 0.091, 0.018, 0.0037 uM. Vehicle-only plates, with DMSO being pin-transferred to columns 5-48, were inserted uniformly at the beginning and the end of each library to monitor and record any shifts in assay performance.
# 5. 125 uM Gly-Phe-7-Amino-4-trifluoromethylcoumarin (MP Biomedicals) working concentration was used at a final concentration of 25 uM.
# 7. To assess cell viability; the assay plates were read using the ViewLux high-throughput CCD imager (PerkinElmer), wherein single end-point fluorescence measurement was acquired (excitation 405/10; emission 540/25 nm).
# 8. Detection reagent SteadyGlo Luciferase (Promega) was added to the assay plate.
# 10. Luminescence is then measured on the ViewLux imager equipped with a clear emission filter using a 2 sec exposure. All screening operations were performed on a fully integrated robotic system (Kalypsys) containing one RX-130 and two RX-90 anthropomorphic robotic arms (Staubli).
# […]
# % is scaled to controls: 0 for no effect and ±100 for the full control effect; potency is read from the fitted curve at half-maximal effect.
SMILES,Potency,"activity change, negative = inhibition"
CC(=O)Nc1ccc(S(=O)(=O)N(C)c2nc3ccccc3nc2Cl)cc1,,-8.49%
CSc1ncnc2c1ncn2CCCNCC1CCCCC1,,-12.5%
Cc1cc(NC(=O)CCC(=O)N(c2cccc(F)c2)C(C(=O)NC2CCCC2)c2ccncc2)no1 (centres undefined),,-5.11%
Cc1ccc(C)c(N2CCN(C(=O)CN3C(=O)COc4ccc(S(=O)(=O)N5CCCCCC5)cc43)CC2)c1,,7.39%
CCCCOCCOC(=O)c1cccnc1,,-6.2%
CCc1ccc(C=C2SC(=S)NC2=O)cc1,,46.5%
COc1cc(/C=C/C(N)=O)cc(OC)c1OC,,17.2%
CCC(CC)C(=O)N1CCc2cc(OC)c(OC)cc2C1COc1ccc(F)cc1 (centres undefined),,-18.3%
CC(C)CC(=O)NCC(c1ccc2c(c1)OCO2)N1CCN(c2ccc(F)cc2)CC1 (centres undefined),,-12.6%
CCC1CCCCN1CCCNC(=O)c1cc2c(Cl)nc3ccccc3c2s1 (centres undefined),22.4 µM (active) and 31.6 µM (active),
CN1CCN(CCCNC(=O)c2cc3c(=O)oc4ccccc4c3s2)CC1,,1.64%
CCCCC[C@H](C)N1C[C@@H](COCc2ccccc2)Oc2cc(N3CCC[C@@H]3CO)ccc2S1(=O)=O,,-22.8%
COc1cccc(C(=O)NCC(=O)OCc2cc(=O)n3ccsc3n2)c1,,-2.63%
CCOc1ccc(NS(=O)(=O)c2ccc(N)cc2)nn1,,8.26%
CCCCN1CC(COCc2ccccc2)OCCS1(=O)=O (centres undefined),,7.62%
Cc1nnc(C(=O)NC(C)(C)c2nc(C(=O)NCc3ccc(F)cc3)c(O)c(=O)n2C)o1,,3.13%
CCOC(=O)c1cnc(-n2nc(C)cc2C)nc1NNc1cc(C)nc(-c2ccccc2)n1,7.08 µM (active),
C=CCn1c(C)cc(C2=NNC(=NCC)SC2)c1C,0.447 µM (active),
CCN(CCCNC(=O)CSc1cc(=O)n(C)c2cc(Cl)ccc12)c1cccc(C)c1,,0.149%
CC1(C(=O)NCc2ccco2)Cc2c(-c3ccc4c(c3)OCO4)ccnc2O1 (centres undefined),,-16%
CCN(CC)CCNC(=O)c1c(C)[nH]c(C=C2C(=O)Nc3ccc(F)cc32)c1C,44.4 µM (active),
CC(=O)N(CN1C(=O)C2CC=CCC2C1=O)c1cccc(Cl)c1 (centres undefined),,-7%
COC(=O)c1c(NC(=O)C(C)Oc2ccc(Cl)c(C)c2)sc(C)c1C (centres undefined),,5.21%
COC(=O)c1cc(Cl)c(NC(C)=O)cc1OC,,16.7%
COc1ccccc1CNC(=O)c1ccc(NC(=O)N2CC(C)Sc3ccccc32)cc1 (centres undefined),,0.839%

SMILES,Potency,"activity change, negative = inhibition"
Cc1cc2c(cc1C)C(c1cccc(OC(C)C)c1)CC(=O)N2 (centres undefined),,-8.01%
C[C@H]1C[C@H]2[C@@H]3CCC4=CC(=O)C=C[C@]4(C)[C@@H]3C(=O)C[C@]2(C)[C@@]1(O)C(=O)CO,,-1.21%
CSc1nc(-c2ccc(F)cc2)nc2c1Cc1c(CO)cnc(C)c1O2,,0.751%
CC(C)(C)c1nc(-c2cccc(NS(=O)(=O)c3c(F)cccc3F)c2F)c(-c2ccnc(N)n2)s1,,-14.8%
CCN1CCN(C(=O)N[C@@H](C(=O)N[C@@H]2C(=O)N3[C@@H]2SC(C)(C)[C@H]3C(=O)O)c2ccccc2)C(=O)C1=O,,6.23%
O=C(Cc1ccc(Cl)cc1)c1ccccc1,,45.8%
CN(C)c1ccc(NC(=O)CSc2nc(-c3ccco3)cc(C(F)(F)F)n2)cc1,,2.66%
CCc1ccc(NC(=O)c2sc3nc4c(cc3c2N)CN(CC)CC4)cc1,,-30%
CCC(=O)N(CCc1ccccc1)Cc1cc2cc(C)ccc2[nH]c1=O,,5.99%
CN(c1ccccc1)S(=O)(=O)c1ccc(Cl)c(C(=O)NCCc2c[nH]c3ccccc23)c1,,0.602%
Cc1ccccc1-n1c(=O)c2ccccc2n(Cc2ccc(F)cc2)c1=O,,-10.8%
COc1cccc(CNC(=O)C2CCC(CNS(=O)(=O)c3cccs3)CC2)c1 (centres undefined),,-0.375%
Cc1nnc(N2CCCC(C(=O)NCCN(C)C)C2)c2nn(-c3ccccc3)c(C)c12 (centres undefined),,-23.9%
CSCCC(c1nnnn1Cc1ccccc1)N1CCN(C/C=C/c2ccccc2)CC1 (centres undefined),,-23.7%
COc1cc(Nc2ncc(F)c(Nc3ccc4c(n3)NC(=O)C(C)(C)O4)n2)cc(OC)c1OC,,25.8%
O=C(NC(=O)c1ccccc1)Nc1ccccc1O,,-7.29%
Cc1ccc(NS(=O)(=O)c2cc3c(cc2Br)NC(=O)CO3)cc1C,,-9.96%
CC[C@]12C=CCN3CC[C@@]4(c5cc([C@@]6(C(=O)OC)C[C@H]7C[C@@H](C(C)(F)F)CN(Cc8c6[nH]c6ccccc86)C7)c(OC)cc5N(C)[C@H]4[C@@](O)(C(=O)OC)[C@H]1OC(C)=O)[C@@H]32,,-15%
CCCn1c2ccccc2c2cnn(CC(=O)NCCCN3CCCCC3CC)c(=O)c21 (centres undefined),,-19.6%
COc1ccc(CC(N)c2csc(NC(=O)Cc3ccccc3)n2)cc1 (centres undefined),,0%
CCOC(=O)/C(=N\Nc1ccccc1[N+](=O)[O-])c1csc(Nc2ccccc2)n1,,-8.65% [at 11.3 µM]
Clc1cccc(-n2ncc3c(NCCc4ccccc4)ncnc32)c1,,8.97%
CCCCN1C(=O)C(C)=C(C)C1OCCc1ccc(OC)c(OC)c1 (centres undefined),,-2.38%
CC(C)(C)c1ccc(OCC(=O)N2CCC(c3nc4ccccc4s3)CC2)cc1,,5.8%
c1cncc(CN2CCC(n3ncc4c(N5CCOCC5)nc(-c5ccc6[nH]ccc6c5)nc43)CC2)c1,21.7 µM (active),

SMILES,Potency,"activity change, negative = inhibition"
Cc1nnc(N/N=C/c2ccccn2)[nH]c1=O,2 µM (active),
Cc1cc(NC(=O)/C=C/C(=O)N(CC(=O)NC2CCCC2)c2ccc(F)cc2)no1,,-16.6%
COC(=O)c1sc(NC(=O)c2ccc(OC)cc2OC)nc1C,2.24 µM (active),
COc1ccc(Cn2ccc3nc(C)c(C(=O)Nc4ccc(C)c(F)c4)cc3c2=O)cc1,,0.351%
COc1ccc(-c2noc(CSc3nnc(-c4ccccc4)n3-c3ccc(F)cc3)n2)c(OC)c1,,-11.7%
O=C(NC(Nc1nc2ccc([N+](=O)[O-])cc2s1)(C(F)(F)F)C(F)(F)F)c1ccccc1,0.891 µM (active),
CCOC(=O)c1ccc(NC(=O)CC2C(=O)N(c3ccccc3)C(=O)N2Cc2cccs2)cc1 (centres undefined),,-1.7%
CC(C)C[C@H]1CNC(=O)C(=O)N1C[C@H]1CCCN1C[C@H](Cc1ccc(O)cc1)N1C[C@H](CC(C)C)N(CC2CCCCCC2)C(=O)C1=O,,-4.69%
COc1ccc2cc1Oc1ccc(cc1)C[C@H]1c3cc(c(OC)cc3CCN1C)Oc1c(O)c(OC)cc3c1[C@H](C2)N(C)CC3,25.1 µM (active),
CCn1c(/C=C/c2ccc([N+](=O)[O-])o2)nc2ccccc2c1=O,8.91 µM (active),
CSc1ncnc2c1ncn2CCCNCc1ccco1,,-8.18%
O=c1oc2ccccc2cc1-c1cn(-c2ccccc2)c(=S)[nH]1,8.91 µM (active),
COc1cccc(CNCc2c(C(=O)O)n(Cc3ccc(C)cc3)c3cc(C)ccc23)c1OC,,5.45%
CC(C)c1ccc(S(=O)(=O)Nc2ccc(O)c(Sc3nc4ccccc4s3)c2)cc1,,-19.1%
CCOc1ccc(OCC)c(NC(=O)c2c(C)nn(-c3ccccc3)c2-n2cccc2)c1,,31.2%
CC(C)c1ccc(NC(=O)c2ccc(Cn3nc(N4CCN(c5ccccc5)CC4)ccc3=O)o2)cc1,,0.267%
CC(C)(O)C(=O)NN(C(=O)c1ccccc1)c1cccc(Br)c1,,-5.23%
Cc1nnc(N2CCC(C(=O)Nc3ccc(F)cc3)CC2)c2nn(-c3ccc(Cl)cc3)c(C)c12,25.1 µM (active),
CC(C)Cc1ccc(-c2cc3nc(NCc4cccc(Cl)c4)ccn3n2)cc1,,8.54%
CC1CCCCN1S(=O)(=O)c1ccc(F)c(C(=O)Nc2ccccc2C(F)(F)F)c1 (centres undefined),,5.86%
CCOc1cccc2c1N[C@@H](c1ccc(C(=O)O)cc1)[C@H]1CC=C[C@@H]21,,-5.41%
COc1ccc(C2CC(c3ccccc3)=NN2C(=O)COC(=O)COc2ccccc2)cc1 (centres undefined),,11.8%
Cc1cc([N+](=O)[O-])ccc1NCc1cccc([N+](=O)[O-])c1,,-16.2%
COc1cccc(NC(=O)c2ccc3nc(CCc4ccccc4)oc3c2)c1,,15.2%
O=C(CSc1ncn[nH]1)Nc1ccc(Br)cc1Br,,20.4%

SMILES,Potency,"activity change, negative = inhibition"
CCC1=Nc2cc(C(=O)NCCCOC(C)C)ccc2Sc2ccc(C)cc21,,-5.7%
CCCC(O)(CCC)C(=O)NN(C(=O)CCl)c1cccc(C)c1,21.2 µM (active),
CC(Oc1ccc(Br)cc1)C(=O)NC1CCCCCC1 (centres undefined),,-17.4%
CCC(=O)N1CCc2cc(S(=O)(=O)NC(CC(C)C)C(=O)NCCc3cccc(C)c3)ccc21 (centres undefined),,-19.1%
Cc1ccc(S(=O)(=O)N2CCc3cc(C(=O)Nc4ccc(Cl)cc4C)ccc32)cc1,,2.14%
Cc1cc2ccccc2n1CCNC(=O)c1ccc(F)cc1,,5.13%
CCc1nc2c(OCc3ccc(Cl)cc3Cl)cccn2c1N(C)C(=O)C(C)C,28.2 µM (active),
O=C(CCl)N(Cc1cccc([N+](=O)[O-])c1)c1cccc(Cl)c1,2.38 µM (active),
c1c2c(cc3sc(N4CCCCC4)nc13)OCCO2,7.94 µM (active),
CC(=O)c1cccc(-c2cnc3c(NC=O)cc(-c4ccc(N(C)C)cc4)cn23)c1,,0%
COc1ccc(-c2cc(NC=O)c3ncc(-c4ccccc4)n3c2)cc1OC,,-24.3%
Cc1ccccc1NC(=O)Cn1c(=O)n(Cc2ccco2)c(=O)c2ccc(C(=O)NC3CCCC3)cc21,,-0.759%
CSc1ccccc1NC(=O)CCS(=O)(=O)c1nc(-c2cccs2)cc(C(F)(F)F)n1,,11.6%
COCOCCn1cc(CN2CCS(=O)(=O)N(Cc3ccc(-c4ccc(OC)cc4)cc3)C(CC(C)C)C2=O)nn1 (centres undefined),28.2 µM (active),
CCOc1ccc(-c2nonc2NC(=O)c2oc3ccc(C)cc3c2C)cc1OCC,,9.19%
S=C(NCCCc1cnc[nH]1)NCCCN(Cc1ccc(Cl)c(Cl)c1)c1ccc(Br)cn1,15.8 µM (active),
O=C(Nc1ccc(O)c(-c2nc3ccccc3o2)c1)c1ccc(-c2cccc(Cl)c2)o1,,-8.53%
CO[C@H]1C[C@@H]2CC[C@@H](C)[C@@](O)(O2)C(=O)C(=O)N2CCCC[C@@H]2C(=O)O[C@H]([C@@H](C)C[C@@H]2CC[C@H](O)[C@H](OC)C2)CC(=O)[C@H](C)C=C(C)[C@@H](O)[C@@H](OC)C(=O)[C@H](C)C[C@H](C)C=CC=CC=C1C,,0.805%
COc1cccc(NC(=O)C2CCN(c3cc(C)nc4c(-c5ccc(Cl)cc5)c(C)nn34)CC2)c1,,4.91%
NC(=O)C1(Nc2ccccc2Cl)CCCC1,,-7.8%
COc1ccc(-c2nnc(SCC(=O)Nc3ccccc3C)o2)cc1OC,,8.7%
CCOc1ccc(CCNC(=O)c2cc3c(=O)n(C)c4ccccc4c3n2C)cc1,,-18.4%
O=C(NC(c1ccc(Cl)cc1)c1cnccn1)C1CCN(Cc2ccc(Cl)cc2)CC1 (centres undefined),,-9.15%
CCc1c2c(nc3ccc(O)cc13)-c1cc3c(c(=O)n1C2)COC(=O)[C@]3(O)CC,0.0061 µM (active),
